This is an account of results in PubChem BioAssay AID743279 (National Center for Advancing Translational Sciences (NCATS), 2014).

About 17,000 (4.7%) of roughly 360,000 compounds were called active. Roughly 5% stayed inconclusive and do not appear here. The entries come from a sample that favours actives as a whole. Unmarked numbers belong to inactive results. Cut-off read from the data, not from the text of the source: active = activity change below about -50%; inconclusive = mostly about -30% to -49%; inactive = weaker than that.
% is set by controls: 0 for no effect and ±100 for the full control effect.

The nature of the experiment: qHTS for Inhibitors of Inflammasome Signaling: IL-1-beta AlphaLISA Primary Screen. The note with it: THP-1 LPS/ATP IL-1B secretion, 16 h; at 57.5 µM, hits give low values. The procedure, abridged:
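Secreted IL-1B measured by AlphaLISA bead assay after 16 h compound exposure of THP-1 cells; compounds (final up to 57.5 uM) added 1 h before LPS (250 ng/mL) and ATP (1.25 mM) stimulation; lower signal means less secretion.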
Background: qHTS replaces the single test concentration by a dilution series.
`O=C(Cc1ccc(F)cc1)N1CCN=C1SCc1cccc([N+](=O)[O-])c1`: the activity change is 26.2%.

As for `CCOc1cc(-c2cc(-c3ccc(OC)cc3)nc(N)c2C#N)ccc1O`, the activity change was -3.59%.

With `Cc1[nH]c2ccccc2c1C(=O)CSCC(=O)O`, the activity change was 10.6%.

As for `COc1cccc(-c2sc3ccc(OC)cc3c2-c2ccc(OCCN3CCCCC3)cc2)c1`, the activity change was -3.91%.

As for `C/C(=N\N=C(N)N)c1ccc(Cl)cc1`, the activity change was -86.4% (active).

Consider `CC(C)(C)c1ccc(Cn2nnc3c(=O)[nH]c(C4CCCN(C(=O)c5ccco5)C4)nc32)cc1` (configuration not stated), for which the activity change is -12.5%.

For the molecule `CC(NCc1nc2ccccc2n1C)C12CC3CC(CC(C3)C1)C2` (configuration not stated), the activity change is -94.3% (active).

With `CCOC(=O)[C@]12CCCC=C1N(Cc1ccc3c(c1)OCO3)C(=O)[C@H](CC(=O)N1CCN(C(=O)c3ccco3)CC1)C2`, the activity change was -17.6%.

For `COc1ccc(CN2C(=O)C(CC(=O)NC3CCCCC3)CC(C(=O)N3CCOCC3)=C2C)cc1` (configuration not stated), the activity change is -7.47%.

With `N#Cc1cc([N+](=O)[O-])ccc1NCC1CCCO1` (configuration not stated), the activity change was 16.2%.

With `CC1=C(C(=O)N2CCOCC2)CC(CC(=O)NCc2cccs2)C(=O)N1CCCN1CCCC1=O` (configuration not stated), the activity change is 2.1%.

Take `COc1cccc(NC(=O)CN(C)C(=O)c2cc(Cl)nc3ccccc23)c1`: the activity change is 17.2%.

Regarding `Cc1ccc(S(=O)(=O)N2CCC(C(=O)N3CCCCCCC3)CC2)cc1`, the activity change is -8.84%.

For the molecule `CC1CCN(C(=O)c2ccc(S(=O)(=O)Cc3cc(F)ccc3F)c([N+](=O)[O-])c2)CC1`, the activity change was -96.6% (active).

Take `Cc1cc(F)ccc1S(=O)(=O)Nc1ccc(C(=O)N(C)Cc2ccco2)cc1`: the activity change was -8.26%.

As to `O=C1[C@H]2[C@@H](c3ccc(Cl)cc3)N3C(=O)N(c4cccc(F)c4)C(=O)[C@@]3(Cc3ccccc3)[C@H]2C(=O)N1C1CCCCC1`, the activity change was -4.9%.

In the case of `CC(=O)Nc1cc(-c2cccc(CO)c2)cn2c(-c3cccc(C(F)(F)F)c3)cnc12`, the activity change is -13.6%.

Consider `CCn1c(SCC(=O)Nc2ccc(Br)cc2)nc2sc3c(c2c1=O)CCN(C)C3`, for which the activity change was -54.3% (active).

On to `Cc1cc2cc3n(c2nn1)N=C(Cl)CC3`, for which the activity change was -81.1% (active).

For `c1ccc2c(NCC3CCCO3)nc(-c3ccncc3)nc2c1` (configuration not stated), the activity change is -27.3%.

For the molecule `CCC(c1nnnn1Cc1ccco1)N(CCc1ccccc1)Cc1cc2cccc(C)c2[nH]c1=O` (configuration not stated), the activity change was -4.44%.

As for `CC(C)NC(=O)C1(C)CCCCN1Cc1cccc(C(F)(F)F)c1` (configuration not stated), the activity change is 12.4%.

With `C[C@H](O)[C@@H]1C(=O)N2CCc3c([nH]c4ccccc34)[C@@H]2C[C@@H]1N(C)C(=O)Nc1ccc(F)cc1`, the activity change was -16.5%.

In the case of `CCOC1=C2[C@H]([C@H]3C(=O)N(c4ccccc4)C(=O)[C@H]3C1)[C@@H](c1ccccc1)N(S(=O)(=O)c1ccc(C)cc1)[C@H]2c1ccccc1`, the activity change was 21.6%.

`Cc1cc2nc(-c3ccco3)c(Cc3cccc(F)c3)n2c(C)c1Br`: the activity change is 5.29%.

As for `CCOC(=O)Nc1ccc(NC(=O)OCC)cc1`, the activity change was 0.929%.

As to `CCc1ccc([C@@H]2CC(=O)[C@@H]3CN(S(=O)(=O)c4ccc(C)cc4)[C@H](c4ccc(Cl)cc4)C[C@@H]3N2S(=O)(=O)c2ccc(C)cc2)cc1`, the activity change is 9.82%.

On to `Cc1ccc(F)c(S(=O)(=O)NC(=O)C2(C)CCN2C(=O)c2ccco2)c1` (configuration not stated), for which the activity change was 24%.

Turning to `C[C@@H](NC(=O)OC(C)(C)C)c1nnc(S(=O)(=O)Cc2ccccc2)o1`, the activity change is -70.3% (active).

As for `CN(C)CCCN(C(=O)c1ccc(S(=O)(=O)N2CCCCCC2)cc1)c1nc2ccc(Br)cc2s1`, the activity change was -101% (active).

With `Cc1cccc(C)c1NC(=O)CNC(=O)c1c(C)nn(-c2ccccc2)c1C`, the activity change was -13.7%.

Turning to `CCOC(=O)C1CCCN(C(=O)c2ccc(C)c(F)c2)CC1` (configuration not stated), the activity change was 13%.

For `O=C1NC(Cc2ccccc2)c2nc3ccc(Br)cc3c(=O)n2-c2cc3ccccc3cc21` (configuration not stated), the activity change is -12%.

For the molecule `COc1ccc(-c2ccc(CN3C(CC(C)C)C(=O)N(Cc4cn(CC5CCCCC5)nn4)CCS3(=O)=O)cc2)cc1` (configuration not stated), the activity change was 18.2%.

For the molecule `C#CCOc1ccc(/C=C2/C(=O)NN(c3ccccc3)C2=O)cc1OC`, the activity change is 11.3%.

In the case of `CCOC(=O)c1oc2ccccc2c1NC(=O)c1cccs1`, the activity change was -2.68%.

Regarding `O=[N+]([O-])c1ccc2c(c1)C(N1CCOCC1)/C(=C/C1(O)CCCCC1)O2` (configuration not stated), the activity change was 4.33%.

Turning to `O=C(c1ccc(CSc2ccccc2)cc1)N1CCCCCC1`, the activity change was -19.7%.

In the case of `Cc1ccc(C(C(=O)NCC2CCCO2)N(C(=O)c2snc(C(N)=O)c2N)c2ccc(C(C)C)cc2)o1` (configuration not stated), the activity change is -54.6% (active).

For the molecule `COc1ccccc1CNC(=O)Cn1c(=O)oc2cc(Cl)ccc21`, the activity change is -3.46%.

For the molecule `O=C(c1ccc(Cl)c(S(=O)(=O)N2CCCCCC2)c1)N1CCN(c2ccc(O)cc2)CC1`, the activity change is -10.9%.

On to `O=C(/C=C/Sc1ncn[nH]1)c1ccc(Cl)cc1`, for which the activity change is -118% (active).

For the molecule `COCc1cccc(-c2csc(C(O)c3ccc(F)cc3)n2)c1` (configuration not stated), the activity change was -9.62%.

In the case of `CC1C(=O)N(Cc2ccccc2)c2ccccc2N1C(=O)c1ccccc1` (configuration not stated), the activity change was 0.175%.

With `COc1ccccc1-c1nnc(-c2ccc(F)cc2)o1`, the activity change was 6.31%.

As to `O=C(Nc1ccnn1C1CCN(C/C=C/c2ccc(F)cc2)CC1)C1CCCC1`, the activity change is -71.6% (active).

Turning to `COCCNC(=S)N1CCN(C)CC1`, the activity change was 26.6%.

Consider `COc1ccc(-c2cc(C(F)(F)F)nc(S(C)(=O)=O)n2)cc1OC`, for which the activity change is -105% (active).

`COCCN(C(=O)C(C)N1C(=O)c2ccccc2C1=O)c1c(N)n(CC(C)C)c(=O)[nH]c1=O` (configuration not stated): the activity change is 13.1%.

For the molecule `Cc1cccc(N(CC(=O)N=Nc2c(O)[nH]c3ccccc23)S(C)(=O)=O)c1C`, the activity change is 19.5%.

As for `CCC(c1nc2ccccc2[nH]1)n1c(=O)c(-c2cccs2)nc2ccccc21` (configuration not stated), the activity change was -20%.

In the case of `Cc1[nH]c(C)c(S(=O)(=O)N2CCC(C)CC2)c1C(=O)N1CCCC1`, the activity change is -16.2%.

Take `Clc1ccccc1Nc1nc(NCc2cccs2)nc2ccsc12`: the activity change was 42.9%.

As to `COc1ccc(Cc2nnc(NC(=O)Cc3cccs3)s2)cc1`, the activity change is 20.9%.

Regarding `CC(C)(C)CC(=O)Nc1nc(C(N)Cc2ccc(C(F)(F)F)cc2)cs1` (configuration not stated), the activity change is -83.8% (active).

On to `CCC(C(=O)NC(C)(C)C)n1c(-c2ccccc2)nc2ccccc21` (configuration not stated), for which the activity change was 3.76%.

Consider `Cc1ccc(N2NC(=O)/C(=C/C=C/c3ccco3)C2=O)cc1C`, for which the activity change is -62.6% (active).

In the case of `Cc1ccccc1Nc1nc(-c2cccnc2)cs1`, the activity change is -83.1% (active).

On to `COc1cc([N+](=O)[O-])cc([N+](=O)[O-])c1NC(=O)N1CCOCC1`, for which the activity change is -92.7% (active).

`COc1ccc(N2C(=O)c3ccccc3NC2c2ccc(OC)c(CN3CCOCC3)c2)cc1` (configuration not stated): the activity change was -2.56%.

With `COc1cccc(-c2cc3nc(NCCOc4ccccc4Cl)n(C)c(=O)c3s2)c1`, the activity change is 33.6%.

For `OC(COc1ccccc1)CN1CCN(c2cccc(Cl)c2)CC1` (configuration not stated), the activity change was 14.3%.

In the case of `COc1ccccc1C(=O)NC(=S)Nc1ccc(N2CCOCC2)cc1`, the activity change is -16.4%.

As for `COCCCNC(=O)CSc1nc2ccc(N3CCOCC3)cc2c(=O)n1CCc1ccccc1`, the activity change is -8.48%.

Regarding `O=C(NC1CCCCCC1)C1CCN(C(=O)c2ccc(Cl)cc2)CC1`, the activity change is 9.37%.

Take `O=C(Nc1cccc(Br)c1)C1CC(=O)N(C2CCCC2)C1` (configuration not stated): the activity change was 15.6%.

As for `Fc1cccc(Cc2c(-c3cccc(Cl)c3)nc3ccc(Br)cn23)c1`, the activity change is 88.1%.

As to `CC(C)(C)c1ccc(S(=O)(=O)NC(=O)C2(C)CCN2C(=O)CC2CC2)cc1` (configuration not stated), the activity change is -3.72%.

For the molecule `COc1ccc(S(=O)(=O)NC(C)C)cc1C(=O)NC1CCCCC1`, the activity change was 2.99%.

Turning to `CCCCNc1nc2c(c(=O)[nH]c(=O)n2C)n1CCOc1ccccc1`, the activity change is 26.9%.

As to `CCc1c(-c2ccc(F)cc2)ncn1Cc1cccc(-c2ccccc2)c1`, the activity change was 4.55%.

For `NS(=O)(=O)c1ccc(NC(=O)/C=C/c2ccccc2Cl)cc1`, the activity change was -17.1%.

Regarding `C#CCOCCOCCOCCNc1nc(N2CCN(C(=O)CCCCCCCCCCNC(=O)[C@H]([C@@H](C)CC)n3cc(CCCCN=C(N)N)nn3)CC2)nc(N2CCN(C(=O)CCCCCCCCCCNC(=O)[C@H](CO)n3cc(CCCSC)nn3)CC2)n1`, the activity change is -111% (active).

`COc1cccc(/C(C)=N/Nc2ncc(Cl)cc2Cl)c1`: the activity change was -80.6% (active).

As to `COc1cccc(-c2nc3nc(C)cc(C)n3c2NC2CCCCC2)c1`, the activity change was 8.2%.

As to `CC(C)c1cc(C(=O)O)n[nH]1`, the activity change was -10.8%.

On to `Cc1[nH]c2ccccc2c1/C=C(/C#N)C(=O)NC(C)C`, for which the activity change is -99.8% (active).

With `O=C(CN1C(=O)NC2(CCCCC2)C1=O)NCCC1=CCCCC1`, the activity change is 21.6%.

Take `COc1ccc(CSc2nnnn2-c2ccc(C(=O)O)cc2)cc1`: the activity change was -2.8%.

As to `Cc1ccccc1Cn1c(C)c(C(=O)NCc2cccc(C(F)(F)F)c2)sc1=O`, the activity change is -29.1%.

As for `CCCc1ccc(C(O)c2ncc(-c3cccc(OC)c3)[nH]2)cc1` (configuration not stated), the activity change is 26%.

On to `O=C(O)CSc1nccn1-c1cccc(Cl)c1`, for which the activity change is 14.2%.

Take `Cc1cccc(-c2cnc(C(O)c3ccc4ccccc4c3)[nH]2)c1` (configuration not stated): the activity change was 0%.

Regarding `CC(=O)Nc1ccc(C=CC(=O)c2ccc([N+](=O)[O-])cc2)cc1`, the activity change is 1.95%.

`CCOc1ccc(CCNC(=O)CSc2cc(=O)n(C)c3ccc(Cl)cc23)cc1OCC`: the activity change was 15.4%.

With `CC(C)c1ccc(C=NNc2ccc([N+](=O)[O-])cn2)cc1`, the activity change was 20.1%.

On to `COc1ccccc1NC1=NC(c2ccc(Cl)cc2)N=C(N)N1` (configuration not stated), for which the activity change is -13.3%.

Regarding `CC(=O)C1=C(O)C(=O)N(c2ccc(S(N)(=O)=O)cc2)C1c1ccccc1F` (configuration not stated), the activity change is 7.68%.

Consider `O=C(c1cc(-c2ccc(Cl)s2)nc2ccccc12)N1CCOCC1`, for which the activity change is -70.8% (active).

Take `CC(=O)Nc1ccc(S(=O)(=O)Nc2ccc(N3CCCCC3)cc2)cc1`: the activity change is 0%.

As to `CN(C)c1ccc(S(=O)(=O)NCC(=O)NCC2CCCCC2)cc1[N+](=O)[O-]`, the activity change is 8.52%.

`O=C(c1ccc(=O)[nH]c1)N(Cc1ccco1)C1(C(=O)NC2CCCCC2)CCCCC1`: the activity change was -5.54%.
